Source: PubChem BioAssay
An excerpt weighted towards active compounds, which were near 4.4% of everything screened.
TIM10 inh = growth inhibitors of isogenic TIM10 control yeast, primary screen, counter-screen for tim10-1 yeast inhibitor project, luminescence, uHTS; AID 463195, 2010; S. cerevisiae TIM10 strain growth, BacTiter-Glo luminescence, 24 h; inhibition, % at 10 µM; 330,000 compounds, 1.4% hits;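 active = inhibition of 40% or more at the single tested concentration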;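 note: wild-type TIM10 isogenic control strain grown at permissive 25 °C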
PfHsp90 set2 = growth inhibition of PfHsp90-expressing yeast, primary screen, antimalarial PfHsp90 inhibitor project, S. cerevisiae, BacTiter-Glo luminescence, single point, set 2 | inhibition, % at 9.4 µM | 310,000 compounds, 0.32% hits | BacTiter-Glo ATP, 48 h; yeast lacking PDR1 and PDR3 efflux regulators;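 active = every replicate shows inhibition above about 80%, whatever the replicate mean, limit read from the data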
tim23-1 inh = growth inhibitors of tim23-1 mutant yeast, primary screen, luminescence, uHTS | S. cerevisiae tim23-1 growth, BacTiter-Glo luminescence, 24 h | inhibition, % at 20 µM | 330,000 compounds, 1.3% hits | AID 463212, 2010;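 active = growth inhibition of the mutant yeast at or above 50%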;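 note: temperature-sensitive mutant grown at 25 °C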
tim10-1 inh = growth inhibitors of tim10-1 mutant yeast, primary screen, luminescence, uHTS. S. cerevisiae tim10-1 ts strain growth, BacTiter-Glo, 24 h. inhibition, % at 20 µM. 330,000 compounds, 2.2% hits. AID 463190, 2010;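 active = inhibition of at least 40%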;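 note: mutant grown at 25 °C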
SUMO Mot1 rescue = yeast Mot1-301 growth rescue at high temperature, primary screen, SUMOylation pathway inhibitor project, S. cerevisiae, ATP luminescence, 38.5C. 320,000 compounds, 1% hits. AID 2716, 2010. growth rescue, % at 18.8 µM. S. cerevisiae Mot1-301 growth rescue; percent above DMSO median, 100 means doubled;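 active = every valid replicate shows activation above 250% relative to neutral control wells; inactive = the rest, any valid replicate at or below 250%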
tim10-1 conf = growth inhibitors of tim10-1 mutant yeast, confirmation, single concentration, luminescence, S. cerevisiae | 7,400 compounds, 56% hits | S. cerevisiae tim10-1 ts strain growth, BacTiter-Glo, 24 h | AID 463213, 2010 | inhibition, % at 20 µM | shares compounds with tim10-1 inh;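 active = inhibition of yeast growth at or above a set limit in either of two repeat tests at 20 µM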;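 note: tim10-1 mutant grown at permissive 25 °C to find synthetic lethal compounds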
Hits are given with their value; – = inactive; · = no result given.

SMILES	TIM10 inh	PfHsp90 set2	tim23-1 inh	tim10-1 inh	SUMO Mot1 rescue	tim10-1 conf
c1ccc(Oc2nc(N3CCOCC3)nc(N3CCOCC3)n2)cc1	–	–	–	–	–	·
COC(=O)c1ccccc1NC(=S)NC(=O)C1CCCCC1	–	–	–	41	–	34
CCOC(=O)CNC(=O)c1ccc(Cl)s1	–	·	–	–	–	·
N/C(=N\OC(=O)c1cccc(Cn2cc(C(F)(F)F)ccc2=O)c1)c1ccccc1	–	–	–	44.1	–	51.9
CC(=O)Nc1ccc(S(=O)(=O)Nc2c(C)nn(-c3ccccc3)c2C)cc1	–	–	–	–	–	·
CCC(C)c1ccc(C(C)NC(=S)NCc2ccc(F)cc2)cc1 (centres undefined)	–	–	–	44	–	–
CCOC(=O)c1cc(C)n(-c2ccc(OC)c(OC)c2)c1C	–	–	–	47.1	–	–
Cc1ccc(-n2nnnc2SCC(=O)NCC2(N3CCOCC3)CCCCC2)c(C)c1	–	–	–	–	·	·
CC1CCN(C(=O)CCc2ccc(Oc3cc([N+](=O)[O-])cc([N+](=O)[O-])c3)cc2)CC1	–	–	–	51	–	41
Cc1nc2cc(-c3sccc3-n3cccc3)nn2c(C)c1C	–	–	–	46	·	34
O=C(OC1CCCCC1=O)c1cccc(S(=O)(=O)N2CCCCC2)c1 (centres undefined)	–	–	–	43.4	–	–
FC(F)(F)c1ccc(NC(=S)NC2CCCCC2)cc1	–	–	–	43	–	38
Cn1c(N)c(C(=O)COC(=O)/C=C/c2ccc(S(=O)(=O)N3CCOCC3)cc2)c(=O)n(C)c1=O	–	–	–	–	–	·
O=C(C1CCN(c2nc(-c3ccccc3)nc3c2CCC3)CC1)N1CCCC1	–	–	–	–	–	·
CCN(CC)C(=O)c1c(-c2ccccc2)oc2ccc(OC)cc12	–	–	–	41.1	–	–
C/C(=N\NC(=O)Cc1csc(N2CCOCC2)n1)c1ccc(Cl)c(Cl)c1	–	–	–	41.3	–	–
CCN(CC)c1ncccc1C(=O)NCc1cccs1	–	–	–	–	–	·
O=C(C1CCN(S(=O)(=O)c2cccc3nsnc23)CC1)N1CCn2c1nc1ccccc12	–	–	–	42	–	–
Cc1ccccc1S(=O)(=O)c1c(C)cc(C)n(C)c1=O	–	–	–	–	–	·
C=C(C)CNC(=S)N/N=C1\CCCCc2ccccc21	–	–	–	55.1	311.3	41.0
CCN(CC)C1CC(=O)N(c2cccc(Cl)c2)C1=O (centres undefined)	–	126	–	45	–	56
COc1ccc(C(=O)COC(=O)Cc2n[nH]c(=O)c3ccccc23)c(OC)c1	–	–	–	–	–	·
COC(=O)c1cc(C(=O)NCc2ccccc2)c(=O)[nH]c1C	–	–	–	–	–	·
Cc1cccc(/C=C2\Sc3ccc(C(=O)N4CCOCC4)cc3N(C)C2=O)c1	–	–	–	–	–	·
O=[N+]([O-])c1ccc(O)c(NC(=S)Nc2ccccc2)c1	–	–	–	47.6	·	–
SMILES	TIM10 inh	PfHsp90 set2	tim23-1 inh	tim10-1 inh	SUMO Mot1 rescue	tim10-1 conf
CCC(CC)C(=O)Nc1ccc(Cl)c(Cl)c1	–	–	–	40.7	–	–
CC(=O)c1cccc(NC(=O)C(C)OC(=O)C2=NNC(=O)CC2)c1 (centres undefined)	–	–	–	–	–	·
O=C(c1ccc(Cl)cc1)c1cnc(-c2ccccc2)s1	·	–	·	·	·	·
C=CCc1ccc(O)c(-c2cc(CC=C)ccc2O)c1	–	–	–	43.0	–	44.5
Cc1cc(F)ccc1S(=O)(=O)Nc1ccccc1C(=O)N1CCCC1	–	–	–	–	–	·
Cc1cc(/C=C2/SC(=S)N(c3cccc(C(F)(F)F)c3)C2=O)c(C)n1-c1cccnc1	–	–	–	49.7	–	–
CCOc1ccccc1N1CCN(C(=O)c2ccc(-c3ccc(OC(C)=O)cc3)cc2)CC1	–	–	–	41	–	–
Cc1ccc(S(=O)(=O)N2CCCCC2)cc1C(=O)OC1CCCCC1=O (centres undefined)	–	·	–	40.6	–	–
CC(C)Cn1c(=O)c2c(nc3n2CCCN3Cc2ccccc2)n(C)c1=O	–	–	–	42	–	–
COc1ccc(-c2nnc(NC(=O)c3ccc(S(=O)(=O)N4CCc5ccccc5C4)cc3)o2)cc1	–	–	–	44	–	39
COc1ccc(-n2ccnc(SCC(=O)NC3CCCC3)c2=O)cc1OC	–	–	–	–	–	·
Fc1cccc(-c2cc3nc(-c4ccccc4)cc(N4CCC5(CC4)OCCO5)n3n2)c1	–	–	–	–	–	·
COc1cccc(NC(=S)Nc2cccc3ccccc23)c1	–	–	–	55	–	–
CC(C)CCC[C@@H](C)[C@H]1CC[C@H]2[C@@H]3C(=O)C=C4C[C@@H](O)CC[C@]4(C)[C@H]3CC[C@]12C	–	–	–	–	–	·
C=CCc1cccc2cc(C(=O)Nc3ccccc3C(=O)O)c(=O)oc12	·	–	·	·	·	·
COc1ccc(CCN2CN(S(=O)(=O)c3ccccc3)c3nc4ccccc4nc32)cc1	–	–	–	–	–	·
CC(/C=N/NC(=O)c1c(Br)cnn1C)=C\c1ccccc1	–	–	–	–	–	·
Cn1cc(C(=O)NCCN2CCN(c3cccc(Cl)c3)CC2)c2c3ccccc3n(C)c2c1=O	–	–	–	46	–	–
C(=C\c1ccccc1)/CSc1nnc(-c2ccccc2)n1Cc1ccco1	–	·	–	44	–	–
Cc1ccc(-c2nn(-c3ccccc3)cc2C(=O)N2CCOCC2)cc1	–	–	–	40.2	–	–
O=C(NCc1ccc2c(c1)OCO2)NC12CC3CC(CC(C3)C1)C2	–	–	–	41	–	30
NC(=O)C1CCN(C2CC(=O)N(c3cccc(F)c3)C2=O)CC1 (centres undefined)	–	–	–	–	–	·
O=C(CN1CCN(S(=O)(=O)c2cccc(Br)c2)CC1)N1CCCCC1	–	·	–	–	–	·
CCCCCCCCN1N=N[C@H]2[C@H]1[C@@H]1C[C@H]2N(C(=O)OC(C)(C)C)O1	–	–	–	–	·	·
N#Cc1ccccc1NC(=O)C1SC(=Nc2ccccc2)C(C(=O)Nc2ccc(Cl)cc2)=C1N (centres undefined)	–	·	–	43	–	–
O=C(CC(Sc1ccc(Br)cc1)C(=O)O)c1ccc(F)cc1 (centres undefined)	–	–	–	42.0	–	–
O=[N+]([O-])c1ccc(NC(=S)N2CCc3ccccc3C2)cc1	–	–	–	41.2	–	–
